High-throughput results: PubChem, The Scripps Research Institute Molecular Screening Center
Compounds with a hit are over-represented: about 1.3% of the library has one in this group of screens.
PKA-R1A act: activators of PKA-R1A holoenzyme, primary screen, biochemical, fluorescence polarization, Cy5-IP20, bovine R1A, mouse PKAc. 340,000 compounds, 0.083% hits. activation, % at 11.4 µM. PKA-R1A dissociation; scaled: DMSO 0%, 113 µM cGMP 100%. cAMP-dependent protein kinase type I-alpha regulatory subunit (Bos taurus) + …;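 active = percent activation above the mean of all tested compounds plus 3 SD, cut at about 19% in these data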;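 also: higher means more PKAc released from R1A so a rise in polarization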
eLon inh: inhibitors of E. coli Lon protease, primary screen, biochemical, fluorescence polarization; purified E. coli Lon protease; inhibition, % at 7.94 µM; 360,000 compounds, 0.42% hits; AID 602123, 2011; in the data active = inhibition above about 13%, passing the limit was not always enough;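 also: 0% = enzyme with probe and DMSO and 100% = no enzyme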
Rin1 Abl inh: inhibitors of Rin1-Abl protein binding, primary screen, biochemical, TR-FRET; inhibition, % at 7.35 µM; 360,000 compounds, 0.4% hits; Tyrosine-protein kinase ABL1 (Homo sapiens) + Ras and Rab interactor 1 (Homo sapiens), …; in the data active = inhibition above about 5%, passing the limit was not always enough
IDE inh: human IDE inhibitors in live cells, primary screen, fluorescence polarization, HEK cells, FAbetaB substrate | Insulin-degrading enzyme (Homo sapiens), P14735 | FAbetaB cleavage | inhibition, % at 5.59 µM | 320,000 compounds, 0.41% hits;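 active = percent inhibition above the average of all tested compounds plus 3 SD, set per screening campaign, cut at about 16% in these data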;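 also: IDE supplied by intact live HEK cells; FP after avidin binding of uncleaved biotin substrate so inhibition keeps polarization high; 0% = DMSO wells and 100% = 60 µM reference IDE inhibitor Ii1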
PKA-R2B act: activators of PKA-R2B holoenzyme, primary screen, biochemical, fluorescence polarization, Cy5-IP20, human. cAMP-dependent protein kinase catalytic subunit beta (Homo sapiens) + cAMP-dependent …. PKA-R2B holoenzyme dissociation; R2B truncated from residue 108, S112A mutant; 0% DMSO only, 100% 113 µM cGMP. activation, % at 11.4 µM. 340,000 compounds, 0.079% hits. AID 504700, 2011;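 active = activation above a cutoff set at the mean over all compounds plus 3 SD, cut at about 18% in these data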;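 also: higher means more holoenzyme dissociation and a rise in polarization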
IDE act: human IDE activators in live cells, primary screen, fluorescence polarization, HEK cells, FAbeta-B substrate | activation, % at 5.96 µM | AID 493087, 2011 | FAbeta-B cleavage; 0% vehicle, 100% cell-free pure enzyme wells | 340,000 compounds, 0.073% hits | Insulin-degrading enzyme (Homo sapiens), P14735;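 active = activation above the mean of all tested compounds plus 3 SD, set per screening campaign, cut at about 17% in these data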
R2B FP artifact: fluorescence polarization artefacts, biochemical, artefact control for PKA-R2B activator project; shares compounds with PKA-R2B act; FP artifact counterscreen; activation, % at 11.4 µM; 270 compounds, 6% hits; AID 504796, 2011; in the data active = activation above about 20%;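 also: Cy5 labelled IP20 peptide probe with compound but no PKA protein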
PKA-R2B confirm: activators of PKA-R2B holoenzyme, confirmation, biochemical, fluorescence polarization, human | 270 compounds, 9% hits | PKA-R2B complex, activation | shares compounds with PKA-R2B act | AID 504797, 2011 | activation, % at 11.4 µM; in the data active = activation above about 19%
Active calls of the source: *; · = no result shown.

SMILES	PKA-R1A act	eLon inh	Rin1 Abl inh	IDE inh	PKA-R2B act	IDE act	R2B FP artifact	PKA-R2B confirm
Cc1onc(-c2ccccc2)c1C(=O)Nc1ccc(Br)cc1Cl	2.0	-6.1	2.8	4.2	19.1*	0.1	5.7	0.1
CN1C(CCl)Nc2cc(Cl)c(S(N)(=O)=O)cc2S1(=O)=O (stereo unspecified)	-1.7	-10.8	0.4	·	-4.3	5.8	·	·
Cc1cc(C(=O)NC2CCCN(Cc3ccc(Cl)cc3)C2)c(C)o1 (stereo unspecified)	3.5	-13.1	-0.1	-3.4	20.1*	4.4	2.0	0.0
COc1ccc(-n2nnc3c(=O)n(CC(=O)N4CCCCC4)cnc32)cc1	2.9	0.7	-5.0	2.8	3.1	-1.5	·	·
COc1ccc(C(=O)NC2CCCc3ccccc32)cc1[N+](=O)[O-] (stereo unspecified)	-4.7	0.7	-1.9	-2.0	-1.2	-3.7	·	·
c1ccc(-c2nnc(OCCN3CCOCC3)c3ccccc23)cc1	-0.7	3.2	-0.1	10.6	18.4*	1.6	-0.4	-3.9
CCOc1ccc(NC(=O)CSc2nnnn2-c2ccc(C(N)=O)cc2)cc1	-13.3	9.9	0.2	1.0	20.8*	3.1	2.3	-0.6
CC(=O)Nc1ccc(NC(=O)C2CC(=O)N(c3cccc(C)c3C)C2)cc1 (stereo unspecified)	-5.1	-3.0	4.5	5.5	3.0	3.1	·	·
COc1ccc(N2CCN(CCCNC(=O)c3ccc(CS(=O)(=O)c4ccc(Cl)cc4)o3)CC2)cc1	-18.5	5.3	-2.5	-2.5	-0.1	5.3	·	·
CCOc1ccc(Oc2ccc(-c3nnc(-c4ccccc4)o3)cc2[N+](=O)[O-])cc1	13.0	-14.2	3.6	3.1	21.3*	0.8	-0.8	-1.5
Cc1cccc(Nc2ncnc(N)n2)c1	-1.1	-5.4	0.1	6.8	20.5*	2.4	6.4	4.5
CC(C)COC(=O)Cc1c(O)c2ccccc2[nH]c1=O	15.4	-9.9	-2.1	4.5	21.2*	-0.4	3.6	1.9
O=C(OCCCCOC(=O)c1ccccc1)c1ccccc1	-2.5	-7.4	2.1	6.0	-2.0	-1.6	·	·
S=c1[nH]c2cc3c(cc2[nH]1)OCCO3	8.9	13.9	0.0	4.2	1.9	3.1	·	·
Cc1ccc(-c2nc3c(c(=O)[nH]c(=O)n3Cc3ccccc3)n2C)o1	-14.9	-1.4	2.8	·	-1.4	1.9	·	·
CC1=NN(c2nc(-c3ccc(Cl)cc3)cs2)C(=O)C1	5.9	0.3	2.7	-2.8	19.9*	2.9	0.5	3.7
COc1ccc(S(=O)(=O)Nc2ccc(NC(C)=O)cc2)cc1Br	1.7	-1.0	-1.5	6.4	22.4*	-2.9	2.2	3.3
CCn1c(=O)c(C(=O)NNS(=O)(=O)c2ccc(Cl)cc2)c(O)c2ccccc21	-1.7	-3.2	3.9	3.7	18.4*	1.4	-2.8	-1.9
COc1ccc(C(=O)NC2(C(F)(F)F)N=C3SCCN3C2=O)cc1 (stereo unspecified)	-1.2	-4.6	-3.5	-1.4	19.5*	-1.2	0.0	-3.0
Cc1cccc(C)c1NC(=O)CSc1nnc(-c2ccco2)n1N	-1.8	-0.2	4.8	1.3	-8.9	-0.5	·	·
COC(=O)N/N=C/c1cn(CCOc2ccccc2)c2ccccc12	-0.7	7.9	0.7	-3.7	20.0*	4.2	1.9	-0.8
